# Laboratory results from PubChem BioAssay AID1672 (Johns Hopkins Ion Channel Center, 2009).
# Out of some 310,000 compounds screened, about 2,600 (0.84%) were called active. The list comes from a sample in which actives are over-represented; it also holds similar structures and randomly drawn compounds. A number with no mark means an inactive call.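 Rule for the calls: active = fluorescence ratio B-score at or below minus 3 SD of library scores, with starting-brightness B-score within 2 SD (cut at about -4.2 in these data); inactive = the rest.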
# Biological target: Inward rectifier potassium channel 2 (Mus musculus) (UniProt P35561)
# Sequence (P35561 whole entry, looked up): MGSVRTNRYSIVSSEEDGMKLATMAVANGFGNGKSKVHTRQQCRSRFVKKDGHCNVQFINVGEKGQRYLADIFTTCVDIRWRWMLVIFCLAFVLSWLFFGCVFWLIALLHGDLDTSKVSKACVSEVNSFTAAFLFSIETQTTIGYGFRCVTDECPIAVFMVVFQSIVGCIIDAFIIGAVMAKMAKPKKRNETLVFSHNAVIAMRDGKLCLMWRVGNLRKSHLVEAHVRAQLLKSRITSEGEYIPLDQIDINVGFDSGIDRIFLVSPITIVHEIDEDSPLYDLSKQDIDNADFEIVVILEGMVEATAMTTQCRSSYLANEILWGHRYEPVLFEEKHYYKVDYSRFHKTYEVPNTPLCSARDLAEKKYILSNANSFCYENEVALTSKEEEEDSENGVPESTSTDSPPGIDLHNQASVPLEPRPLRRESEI
# Experiment: inhibitors of mouse Kir2.1 inward-rectifier potassium channel (AID 1672);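 note: channel flux triggered by added potassium and thallium sulfate stimulus; B-score of peak minus minimum fluorescence over baseline after thallium stimulus; more negative B-score means stronger Kir2.1 block with less thallium influx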
# Settings: HEK293-Kir2.1, FluxOR thallium flux fluorescence; at 10 µM; hits give low values
row,SMILES,B-score
1,CCCC(=O)N1CCc2[nH]c3ccccc3c2C1,0.74
2,CN(N)c1nc(N2CCCC2)nc(N2CCCC2)n1,0.28
3,Cc1cccc(N2CC(C(=O)Nc3ccccc3N3CCCC3)CC2=O)c1C (centres undefined),0.2
4,COCOc1cc(O)c(C(=O)/C=C/c2ccc(OCOC)c(OCOC)c2)c(OCOC)c1,1.19
5,COc1ccccc1NC(=O)C(C)OC(=O)c1ccc(-n2cnnn2)cc1 (centres undefined),1.19
6,COc1ccccc1S(=O)(=O)c1c(C)cc(C)[nH]c1=O,-1.21
7,NC(=O)CSc1nnc(NC(=O)c2ccc3ccccc3c2)s1,1.23
8,CCCCOc1ccc(C(=O)NCc2ccncc2)cc1,0.24
9,CSCC(=O)N1CCCC(C(=O)c2cc(F)ccc2F)C1 (centres undefined),1.27
10,CC(=O)C12CC(C)=C(C)CC1CC1C3CCC4=CC(=O)CCC4(C)C3CCC12C (centres undefined),0.6
11,COCCNC(=O)COc1ccc(N(C)S(=O)(=O)c2ccc3ccccc3c2)cc1,-5.91 (active)
12,CC(C)(C)NCc1cc(Br)ccc1OC1CCCC1,-4.79 (active)
13,CCN1CCN(c2ccc(S(=O)(=O)N3CCCCC3)cc2NC(=O)c2cccc(NC(C)=O)c2)CC1,0.95
14,COc1cc(/C=N/NC(=O)c2cc(-c3ccccc3C)nc3ccccc23)cc(OC)c1O,0.05
15,C/C(=N\NC(=O)COc1ccc(C)cc1[N+](=O)[O-])c1ccc2c(c1)OCCO2,0.54
16,O=C(Nc1ccccc1Cl)Nn1cnnc1,1.92
17,C=CCC1(C(=O)N(C)Cc2ccccc2)CCN(C(=O)OC(C)(C)C)CC1,0.59
18,CCc1cccc(C)c1NC(=O)COC(=O)CNC(=O)c1cccs1,-0.01
19,Cc1ccc(SCCN2C(=O)NC(C)(C)C2=O)cc1,0.51
20,CCC(c1nnc(SCC(=O)NNC(=O)c2ccccc2)n1Cc1ccccc1)N(C)C (centres undefined),0.93
21,CCOC(=O)CN1C(=O)C(=O)c2cc(C)ccc21,-1.78
22,CCN(CC)CCC(c1ccc2c(c1)OCO2)c1c(OC)cc(OC)c2c(-c3ccccc3)cc(=O)oc12 (centres undefined),-6.31 (active)
23,CC12CCC(=O)N1C(C(=O)Nc1ccc(F)c(F)c1F)CS2 (centres undefined),1.46
24,COc1ccc(OCC(O)CN(C)C(=O)C(C)Oc2ccccc2)cc1 (centres undefined),-0.09
25,CC1(C)Oc2ccc3ccc(=O)oc3c2/C(=N/O)C1=O,-3.77

row,SMILES,B-score
1,COc1ccccc1-c1n[nH]c2c1[C@H](C)CC[C@H]2C(C)C,-5.83 (active)
2,CSc1ccc(CN(C)CC(=O)NCc2ccc(F)cc2)cc1,-4.3 (active)
3,CC(NC(=O)CCCC1CCCCC1)c1ccc(S(N)(=O)=O)cc1 (centres undefined),-5.32 (active)
4,CCOC(=O)c1cc(NC(=O)c2cccnc2)ccn1,0.04
5,COc1ccc(-c2nnc(SCC(=O)Nc3cccnc3Cl)n2C)cc1,-1.29
6,COC(=O)[C@@]12CCCN1[C@H](c1ccc(-c3ccc(F)cc3)c(OC)c1)[C@H]1C(=O)N(C)C(=O)[C@H]12,-0.2
7,CCCC(O)(c1ccc(OC)cc1)C(CN(C)C)c1ccccc1 (centres undefined),-2.85
8,CC(C)(C)C(=O)Cn1c(NCCO)nc2ccccc21,-0.4
9,Cn1c(SCC(=O)N2CCCc3ccccc32)nc2ccccc2c1=O,-6.03 (active)
10,CC1CCN(C(=O)COC(=O)c2cc(S(=O)(=O)N3CCOCC3)ccc2Cl)CC1,-1.43
11,COc1ccc(NC(=O)CSc2nnc(Cc3ccccc3)c(=O)n2N)cc1,-1.28
12,Cc1ccc(S(=O)(=O)N(Cc2cccc([N+](=O)[O-])c2)C(=O)N2CCN(C)CC2)cc1,1.58
13,Cn1c(SCC(=O)c2ccccc2)ncc(C(=O)Nc2ccc(F)cc2)c1=O,1.98
14,CCN(CC(=O)Nc1ccc(NC(C)=O)cc1)C(=O)C1CC(=O)N(Cc2ccc(C)cc2)C1 (centres undefined),1.85
15,CC(=O)N1C(C)c2ccccc2C(C)(C)CC12CCCCC2 (centres undefined),-6.43 (active)
16,Cc1cccc(CN2CCC(CNC(=O)Nc3ccc(F)c(Cl)c3)CC2)c1,-4.23 (active)
17,COc1ccc(CCN=C2SCC(=O)N2Cc2ccccc2)cc1OC,-8.95 (active)
18,COc1ccc(CCC(C)N2CCc3ccccc3C2)cc1 (centres undefined),-8.02 (active)
19,O=C1CSc2ccc(S(=O)(=O)NCc3ccccc3)cc2N1,-1.97
20,Cc1ccc2nc(NC(=O)C3CSC4(C)CCC(=O)N34)sc2c1 (centres undefined),-0.28
21,COC(=O)c1c(-c2ccsc2)oc2ccc(-c3cc(OC)c(OC)c(OC)c3)cc12,0.77
22,Cc1nc(-c2ccccc2)sc1C1(C)CC(c2cccnc2)=NO1 (centres undefined),-0.61
23,CC(C)N(C(=O)c1ccc(-c2ccccc2F)cc1)C(C)C,-0.06
24,CC(NC(=O)CNC(=O)Cc1cccc2ccccc12)c1ccc(S(N)(=O)=O)cc1 (centres undefined),1.18
25,COc1ccccc1-c1nc(SC)n[nH]1,0.18

row,SMILES,B-score
1,CC(C)Nc1nnc(SC(C)C(=O)N(C)C2CCCCC2)s1 (centres undefined),1.34
2,Cc1ccc(OCC(=O)OC(C)CN(C)Cc2ccccc2)cc1 (centres undefined),0.74
3,O=C(Cc1ccccc1)NCc1ccc(F)cc1,0.8
4,Cc1cc(C)cc(NC(=O)COc2coc(CN3CCN(c4ccccc4)CC3)cc2=O)c1,0
5,CCOC(=O)N1CCN(C(=O)COc2ccc3oc4c(c3c2)CCCC4)CC1,0.58
6,COc1cccc(CN(C)CC(=O)Nc2sc3c(c2C#N)CCC3)c1,1.34
7,CC(O)CNCCOc1cccc(Oc2ccccc2)c1 (centres undefined),-2.96
8,CCCCN1C(N)=NC[C@@H]1Cc1ccccc1,1.05
9,Cc1ccn2c(=O)c(NC(=O)c3cccc4ccccc34)c(C)nc2c1,-0.25
10,O=C(O)CN1CCN(C(c2ccccc2)c2ccccc2)CC1,0.58
11,COC(=O)c1ccc(NC(=O)c2ccccc2NS(=O)(=O)c2ccccc2)cc1,-0.07
12,COc1ccc2c(c1)C=CC1(O2)N(CCO)c2ccccc2C1(C)C (centres undefined),-6.82 (active)
13,O=C(Nc1cccnc1)c1cc(Cl)ccc1Cl,0.72
14,CCN(CC)c1ccc(NC(=O)c2ccc(=O)[nH]c2)cc1S(=O)(=O)Nc1ccc(OC)cc1,0.31
15,COc1ccc(CC(=O)NC(C)CCc2ccccc2)cc1 (centres undefined),-1.96
16,COc1cccc(CN(C)CC(=O)NCc2ccccc2Cl)c1OC,-3.73
17,CCOc1ccc(CCNC(=O)COC(=O)c2ccc(F)c(S(=O)(=O)N3CCOCC3)c2)cc1OCC,0.3
18,Cc1ccc(C)c(-c2nnc(NC(=O)CS(=O)(=O)c3ccccc3)o2)c1,1.4
19,Cc1cc(C)c(C)c(S(=O)(=O)Nc2ccc(O)cc2)c1C,-9.99 (active)
20,Cc1ccc(NC(=S)N(CCN2CCCCC2)Cc2ccco2)cc1C,-0.41
21,COc1cc(NC(=O)c2cccnc2SC)cc(OC)c1,-1.22
22,CC(Nc1nc(N2CCN(CCO)CC2)nc2ccccc12)c1ccccc1 (centres undefined),-0.6
23,CC(NCc1ccccc1OC1CCCC1)c1ccccc1 (centres undefined),-12.7 (active)
24,O=C(NC1C2CC3CC(C2)CC1C3)c1ccc(N2CCNCC2)c([N+](=O)[O-])c1 (centres undefined),0.7
